Hits are enriched below; roughly 2.6% of the tested compounds scored in any of these assays.
Cruzain inh noDet – cruzain (T. cruzi) inhibition without detergent; purified cruzain, Z-FR-AMC fluorescence, no detergent; Potency, µM, usual class: inhibitors; 2.3% of 200,000 active; AID 1476; note: nearly all actives have a fitted effect of over 40% in size
Target sequence (P25779 123-467 limits assumed): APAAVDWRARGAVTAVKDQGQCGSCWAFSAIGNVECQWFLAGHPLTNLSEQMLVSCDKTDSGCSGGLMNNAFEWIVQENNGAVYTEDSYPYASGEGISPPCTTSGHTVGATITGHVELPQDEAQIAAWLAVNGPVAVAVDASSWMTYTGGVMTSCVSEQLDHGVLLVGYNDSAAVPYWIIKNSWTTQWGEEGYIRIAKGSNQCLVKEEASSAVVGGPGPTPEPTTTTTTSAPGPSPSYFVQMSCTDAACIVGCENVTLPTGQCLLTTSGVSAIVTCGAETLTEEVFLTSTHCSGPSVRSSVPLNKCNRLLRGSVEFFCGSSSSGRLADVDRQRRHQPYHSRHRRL
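Detergent-free condition (0.00005% Triton X-100) in acetate buffer pH 5.5 with DTT. 1.5 nM enzyme and compound were pre-mixed 15 min, then 2 uM Z-FR-AMC substrate added; reaction progress from fluorescence change between first and third reads (60 s).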
Cruzain Triton – cruzain (T. cruzi) inhibition with detergent | purified cruzain, Z-FR-AMC fluorescence, 0.01% Triton | 0.43% of 200,000 active | P25779 | AID 1478 | Potency, µM, hits mostly inhibitors; note: nearly all actives have a fitted effect of over 40% in size
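Detergent-containing arm of a paired screen for aggregation-based inhibition: 0.01% Triton X-100 present. Cruzain at 1.5 nM cleaved 2 uM Z-FR-AMC at pH 5.5 with 5 mM DTT; AMC fluorescence gain over 60 s measured activity.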
Numbers stand for hits; - = inactive; ? = inconclusive; ! = not confirmed by another sample. Calls come from the whole dose curve; as a rule, active = well fitted curve in the direction sought with a large enough effect; inconclusive = small, poorly fitted or top-dose-only effect, or another doubt; inactive = no such curve, though single readings can be large; an effect the other way counts as inactive or inconclusive.

SMILES	Cruzain inh noDet	Cruzain Triton
CSCCC(NC(=O)c1ccccc1)C(=O)Nc1ccc(C)cc1 (stereo not drawn)	-	-
CCOC(=O)C1=C(C)N=c2s/c(=C\c3cccn3C)c(=O)n2C1c1cccc(OC)c1OC (stereo not drawn)	?	-
Cc1cccc(NC(=O)C2CCN(S(=O)(=O)c3ccc4[nH]c5c(c4c3)CCCCC5)CC2)c1	13µM	-
N#Cc1c(OCC(=O)c2ccccc2)nc2c(c1-c1ccco1)CCc1ccccc1-2	7.9µM	14µM
Oc1oc(-c2ccccc2)nc1C=Nc1cccc2ccccc12	?	-
COc1ccc(/C=N/NC(=O)CSCc2ccc([N+](=O)[O-])cc2)cc1OC	-	-
N#Cc1cc([N+](=O)[O-])ccc1Oc1cccc(/C=N/NC(=O)c2cccc(Cl)c2)c1	25µM	-
CCOc1ccc(N2C(=O)CC(S/C(N)=N/N=C/c3cccs3)C2=O)cc1 (stereo not drawn)	10µM	-
CCCC(C)C(=O)Nc1nc(C)c(-c2csc(Nc3cc(OC)ccc3OC)n2)s1 (stereo not drawn)	?	-
O=C(N/N=C\c1ccc(OC(=O)c2cccs2)cc1)c1ccc(Cl)cc1	10µM	-
O=C(N/N=C/C=C/c1ccccc1)c1ccc(Br)cc1	20µM	-
COc1ccc2c(c1)OC(=O)CC2c1ccc2c(c1)OCO2 (stereo not drawn)	-	-
Cc1ccc(NC(=O)COC(=O)C(CC(C)C)N2C(=O)C3CC=CCC3C2=O)c(C)c1 (stereo not drawn)	-	25.1µM
CC(C)C(=O)Nc1ccccc1C(=O)OCc1cc(=O)n2nc(C3CC3)sc2n1	-	-
c1ccc(SCCSc2ccccc2)cc1	-	-
COC(=O)c1ccccc1NC(=O)c1cc2sccc2n1C	-	-
Cc1cc(C)cc(NC(=O)C2CC(=O)N(c3ccccc3)C2)c1 (stereo not drawn)	-	-
Cc1ccc(C)c(NC(=O)Cn2c(=O)n(CCC(C)C)c(=O)c3cccnc32)c1	-	-
COc1cccc(-c2nc(-c3ccc4c(c3)-c3ccccc3S4(=O)=O)c(-c3ccccc3)[nH]2)c1OC	13µM	-
COc1ccccc1Nc1cc(C(=O)NCCCN(C)c2ccccc2)c2ccccc2n1	?	-
Cc1ccc(N(CC(=O)N2CCN(c3cccc(C)c3C)CC2)S(=O)(=O)c2c(C)nn(C)c2C)cc1	?	-
Nn1c(SCC(=O)NC2CCCCC2)nnc1-c1ccc(Cl)cc1	-	-
CCOc1ccc(NC(C)=O)cc1N	-	-
COc1ccccc1CNC(=O)c1c(O)nc2c(C)cccn2c1=O	-	-
Cc1ccc(C(=O)NCC(=O)OCC(=O)Nc2ccccc2[N+](=O)[O-])cc1	7.94µM	11.2µM
SMILES	Cruzain inh noDet	Cruzain Triton
CCC(CC)C(=O)Nc1nnc2n1CCS2	-	-
O=C(NCc1ccccc1Cl)c1c2c(nc3ccccc13)C(=O)N(C1CCCCC1)C2	?	-
O=C(/C=C/c1ccco1)NC(=S)Nc1cc(-c2nc3ccccc3s2)ccc1Cl	6.3µM	-
CC(C)Sc1ncc(Cl)c(C(=O)N(Cc2ccc(N(C)C)cc2)C2CCS(=O)(=O)C2)n1 (stereo not drawn)	?	-
Cc1cc(Br)c(OCc2ccc(C(=O)N/N=C3\CC(=O)CC(C)(C)C3)cc2)c(Br)c1	10µM	-
CCC(=O)Nc1sc2c(c1C(=O)Nc1ccc(Br)cc1)CCCCC2	-	-
COC(=O)C1=C(C)NC(=S)NC1c1ccc(-c2cccc(Cl)c2)o1 (stereo not drawn)	25µM	-
COc1ccc(NC(=O)C2=C(C)Nc3c(C(=O)Nc4ccc(C)cc4)cnn3C2c2cc(OC)ccc2OC)cc1 (stereo not drawn)	-	-
O=C(c1ccccc1)c1nc2ccccc2n(CCCn2c(=O)c(C(=O)c3ccccc3)nc3ccccc32)c1=O	10µM	-
C=CCNc1oc(/C=C/c2ccccc2)nc1C#N	?	31.6µM
COc1cc(N=c2ssnc2Cl)c(OC)cc1Cl	25µM	-
CCc1ccc2occ(CC(=O)Nc3c(C(=O)Nc4ccc(Cl)cc4)oc4ccccc34)c2c1	10µM	-
Cc1c2cccc(Sc3ccccc3)c2c2c3c(cccc13)[S+](c1ccccc1)C2 (stereo not drawn)	2.51µM	-
CC1=C(C(=O)Nc2ccc(C)cc2C)C(c2cc(Br)ccc2F)n2ncc(C(=O)Nc3ccc(C)cc3)c2N1 (stereo not drawn)	-	-
COc1ccc(OC)c(NC(=O)CCc2nc(-c3ccc(C)cc3)no2)c1	-	-
O=C(Nc1ccc(F)cc1)C(c1ccccc1)N1CCN(S(=O)(=O)c2ccc3ccccc3c2)CC1 (stereo not drawn)	?	-
Cc1ccc(N(CC(=O)N/N=C/c2ccc(OC3CSC3)cc2)S(=O)(=O)c2ccccc2)c(C)c1	16µM	-
O=C(COc1ccc(Cl)cc1)Nc1ccc(-c2nc3ccccc3s2)c(O)c1	-	-
Oc1csc(Cc2nc(-c3ccc4ccccc4c3)cs2)n1	?	-
Cc1cccc(C(=O)N2CCC(N3CCN(Cc4ccc(F)cc4)C(=O)C3=O)CC2)c1	-	-
CCc1nn(C(C)C(=O)N2CCN(c3cccc(C(F)(F)F)c3)CC2)c(=O)c2cc3occc3n12 (stereo not drawn)	?	-
Cc1cccc([N+](=O)[O-])c1C	-	-
CC(C)(C)NC(=O)NC(=O)COC(=O)c1cccc(F)c1	-	-
C[C@]12CC[C@H](O)CC1=CC[C@H]1[C@@H]2CC[C@@]2(C)C(N(CCO)CCO)CC[C@@H]12 (stereo partly drawn)	-	-
O=C1/C(=C\c2ccco2)SC(=S)N1Cc1ccccc1	-	-
SMILES	Cruzain inh noDet	Cruzain Triton
O=S(=O)(Nc1ccc(N2CCOCC2)cc1)c1ccc2ccccc2c1	-	-
O=C(O)c1c(Cl)c(Cl)c(Cl)c(Cl)c1-c1c2cc(I)c(=O)c(I)c-2oc2c(I)c(O)c(I)cc12	-	13µM
CCCC/C=C/C(NC(=O)c1ccccc1)c1ccccc1 (stereo not drawn)	-	-
CCOC(=O)c1c(NC(=O)/C=C/c2ccc(OCC)c(OC)c2)sc2c1CCC2	-	-
Cc1ccc2c(c1)c1c(c(=O)n(-c3ccccc3C)c(=O)n1Cc1cccc(F)c1)n2C	-	-
O=[N+]([O-])c1cccc(-c2ccc(C(=S)N3CCN(c4ccc(F)cc4)CC3)o2)c1	25µM	-
CCOC(=O)C1=C(CSc2nc3ccccc3s2)NC(=O)NC1c1cc(C)ccc1C (stereo not drawn)	31.6µM	-
NNc1nnc(-c2ccccc2)c(-c2ccccc2)n1	-	-
O=C(c1ccc(S(=O)(=O)N2CCCCC2)cc1)c1nnc(-c2ccc(Cl)cc2)o1	-	-
Cc1cc(C)c(C#N)c(OCC(=O)c2ccccc2)n1	-	-
Fc1ccccc1COc1ccccc1/C=N/Nc1nc(N2CCCC2)nc(N2CCCC2)n1	?	-
Nc1ccc(-c2nc3ccccc3[nH]2)cc1	-	-
CSc1cccc(-n2cc(-c3ccc4c(c3)OCO4)[nH]c2=O)c1	32µM	-
CSc1ccc([C@H]2CN3CCC[C@H]3c3ccccc32)cc1	?	-
CCN(c1ccccc1)c1nnc(NC(=O)Nc2ccc(Br)cc2F)s1	-	-
O=C(OCc1nc2scc(-c3ccccc3)c2c(=O)[nH]1)c1cc(Cl)ccc1[N+](=O)[O-]	32µM	-
CCOC(=O)c1sc2ncn(CC(=O)Nc3ccc(F)cc3F)c(=O)c2c1C	-	-
CCOc1ccc(NC(=O)c2nn(C)c3c2COc2ccccc2-3)cc1	-	-
O=C(NCCSCc1c(F)cccc1Cl)C1CCN(S(=O)(=O)Cc2ccccc2)CC1	-	-
